The nature of test [1]: qHTS assay to identify small molecule antagonists of the TGF-beta/Smad signaling pathway - cell viability counter screen (AID 1346824). Also: nearly all actives have a fitted effect of over 50% in size. A digest of the protocol: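 SBE-bla HEK 293T cells were plated overnight at 37 C, then given compounds in DMSO plus TGF-beta1 (added as 0.25 ng/mL solution) for 5 hr. After the bla read, CellTiter-Glo was added to the same wells and luminescence read after 30 min at room temperature.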

The nature of test [2]: qHTS assay to identify small molecule agonists of the TGF-beta/Smad signaling pathway - cell viability counter screen (AID 1346829). Also: top concentration of the series differs between compounds; nearly all actives have a fitted effect of over 45% in size. The essentials: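 Cytotoxicity counter screen: CellTiter-Glo luminescence (30 min, room temperature) measured in the SBE-bla HEK 293T reporter wells after 5 hr compound treatment at 37 C and the 2 hr substrate step.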
(In general: qHTS replaces the single test concentration by a dilution series.)

Test [3] is described as follows: qHTS assay to identify small molecule agonists of the TGF-beta/Smad signaling pathway (AID 1346859; active = well fitted activation curve with a large enough effect in the signal ratio in the repeat runs, not every such curve was filed as active; the % refers to the signal ratio; also: series mostly up to about 77 µM). A digest of the protocol:
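Each well held 4,000 SBE-bla HEK 293T cells incubated overnight before compound addition; 5 hr later the cleavable FRET substrate went on for 2 hr at room temperature, and fluorescence was read at two emissions.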

Test [4] has as its target Thyrotropin-releasing hormone receptor (Homo sapiens) (UniProt P34981). The test is described as follows: qHTS assay to identify small molecule antagonists of the thyrotropin-releasing hormone receptor (TRHR) signaling pathway (AID 1346877; active = well fitted inhibition curve with a large enough effect in the repeat runs, not every such curve was filed as active; also: series mostly up to about 51 µM). The essentials:
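TRHR-expressing HEK293 cells were seeded, cultured 18 h at 37 °C, then loaded with calcium dye for 2 h. Compounds were pre-incubated 5 min at room temperature before 1 nM TRH (final) was added, and kinetic fluorescence was recorded for 3 min.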

Test [5] shares this target. In words: qHTS assay to identify small molecule agonists of the thyrotropin-releasing hormone receptor (TRHR) signaling pathway (AID 1346891; calls by dose curve; also: series mostly up to about 58 µM). The essentials:
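Screening of agonists relied on calcium signalling in HEK293 cells expressing human TRHR: dye loading 2 h at 37 °C preceded compound addition and a 3-min fluorescence time course.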

The nature of test [6]: Caspase-3/7 induction in CHO-K1 cells by small molecules, qHTS cell viability counter screen (AID 1346979). Also: nearly all actives have a fitted effect of over 35% in size. Also: potency is read from the fitted curve at half-maximal effect. A digest of the protocol:
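CellTiter-Fluor viability check, qHTS format: wild-type CHO-K1, 16hr compound treatment, 1hr reagent incubation, fluorescence read.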

A short description of test [7]: Caspase-3/7 induction in CHO-K1 cells by small molecules, qHTS assay (AID 1346980). Also: nearly all actives have a fitted effect of over 15% in size. The essentials:
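Wild-type cells were seeded at 1,500 per well and settled 5 hr at 37 C, 5% CO2, then exposed to DMSO-dissolved compounds for 17 hr. Caspase-Glo 3/7 reagent was added, and luminescence was read after 30min at room temperature.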

A short description of test [8]: Caspase-3/7 induction in HepG2 cells by small molecules, qHTS cell viability counter screen (AID 1346981). Also: nearly all actives have a fitted effect of over 30% in size. Also: potency is read from the fitted curve at half-maximal effect. A digest of the protocol: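 Wild-type HepG2 cells (2,000/well) were allowed to settle for 5 hr at 37 C, 5% CO2, then dosed with compounds in DMSO by pin transfer. After 16 hr at 37 C, CellTiter-Fluor was added and fluorescence read 1 hr later.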
The nature of test [9]: Caspase-3/7 induction in HepG2 cells by small molecules, qHTS assay (AID 1346978). Also: nearly all actives have a fitted effect of over 15% in size. A digest of the protocol:
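Wild-type HepG2 cells (2,000/well) were settled 5 h at 37 C, 5% CO2, then exposed to compounds in DMSO for 17 h. Caspase-3/7 activity was read by luminescence 30 min after adding Caspase-Glo 3/7 reagent at room temperature.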

Test [10] can be described thus: Human pregnane X receptor (PXR) small molecule agonists, qHTS cell viability counter screen (AID 1346977). Also: nearly all actives have a fitted effect of over 50% in size. Also: potency is read from the fitted curve at half-maximal effect. A digest of the protocol: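 Tox21 qHTS format; PXR-Luc HepG2, 2,000/well, charcoal-stripped FBS 5%. Cpd exposure 24hr. Read: CellTiter-Fluor fluorescence, multiplexed with luciferase.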

The values below come from PubChem BioAssay (Tox21).

Results filed as inconclusive are left out. A structure can be active in one record and inactive in another. Activity calls are given as the source filed them. Unless noted, calls follow the shape of the dose curve; as a rule, active = well fitted curve in the direction sought with a large enough effect in the repeat runs; inconclusive = weak or mixed curves; inactive = no such curve, though single readings can be large; an effect the other way counts as inactive or inconclusive.

Thyrotropin-releasing hormone receptor (Homo sapiens), sequence (P34981 whole entry, looked up): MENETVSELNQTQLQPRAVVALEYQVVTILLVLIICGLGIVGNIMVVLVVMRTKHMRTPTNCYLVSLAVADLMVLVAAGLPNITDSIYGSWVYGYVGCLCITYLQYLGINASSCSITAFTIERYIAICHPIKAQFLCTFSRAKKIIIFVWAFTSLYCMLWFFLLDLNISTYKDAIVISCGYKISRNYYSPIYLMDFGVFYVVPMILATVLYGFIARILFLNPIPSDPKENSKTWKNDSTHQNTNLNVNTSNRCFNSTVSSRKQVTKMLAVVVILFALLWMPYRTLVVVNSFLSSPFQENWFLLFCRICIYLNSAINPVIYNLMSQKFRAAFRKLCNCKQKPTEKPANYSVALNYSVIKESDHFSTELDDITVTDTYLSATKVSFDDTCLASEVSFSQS

Turning to `CCCCCOC(C)=O`, the Potency result in test [1], in test [2], in [4], in test [6] and in test [8] was “inactive” each time. Moreover, the result in test [3], in [5] and in test [7] was inactive.
Take `Cc1cc(C)c(C)cc1C`: the Potency result in test [1], in test [2], in test [4], in test [9], in test [6] and in test [8] was “inactive” throughout. Besides, the compound was called inactive in [3], in [5] and in [7].
On to `C[Si](O[Si](C)(C)C)O[Si](C)(C)C`, for which the Potency entry in test [1], in test [2], in test [4], in test [6] and in test [8] was “inactive” each time. Also, the compound was classed as inactive in [3], in [5] and in [7].
Take `O=C=NCCCCCCN=C=O`: the Potency entry in [1], in test [2], in test [4] and in test [8] was “inactive” throughout. For the same compound, the compound was called inactive in test [3], in test [5] and in [7].
Turning to `CCCCCCCC(=O)OC`, the Potency entry in test [1], in [2], in [4], in test [9] and in [8] was “inactive” in each case. The call in [3], in test [5] and in test [7] was inactive.
`O=C(O)c1cc(O)c(O)c(O)c1`: the Potency entry in test [1], in [2], in test [4] and in test [9] was “inactive” in each case. The compound was classed as inactive in test [3], in [5] and in test [7]. For the same compound, the Potency in test [6] is 30.9 µM (active); in test [8], 43.7 µM (active).
For the compound `CC1=CCC2CC1C2(C)C` (stereo unspecified), the Potency entry in [1], in test [2], in [4], in test [10], in test [9] and in [8] was “inactive” in each case. For the same compound, the compound was classed as inactive in test [3] and in [7].
On to `CCCCOC(=O)COc1ccc(Cl)cc1Cl`, for which the Potency entry in test [1], in test [2], in test [4], in test [9], in test [6] and in [8] was “inactive” in each case. For the same compound, the call in test [3] and in [7] was inactive.
As to `OC[C@H]1O[C@@](CO)(O[C@H]2O[C@H](CO)[C@@H](O)[C@H](O)[C@H]2O)[C@@H](O)[C@@H]1O`, the Potency entry in test [1], in test [2], in test [4] and in [8] was “inactive” each time. Also, the compound was classed as inactive in test [3], in test [5] and in [7].
Consider `Oc1cccc2ccccc12`, for which the Potency entry in test [1], in test [2], in test [4], in test [10], in test [9] and in test [6] was “inactive” in each case. Further, the Potency entry in test [8] is “inactive”. The call in [3] and in test [7] was inactive.
For `CCCCC(CC)COC(=O)CS` (stereo unspecified), the Potency result in [1], in [2], in test [4], in [10] and in test [8] was “inactive” throughout. The compound was called inactive in [3], in test [5] and in test [7].
As to `CC(C)(N)CO`, the Potency result in test [1], in [2], in test [4], in test [10], in test [9] and in test [6] was “inactive” each time. The Potency entry in [8] was “inactive”. For the same compound, the call in test [3], in [5] and in test [7] was inactive.
Take `c1c[nH]cn1`: the Potency result in [1], in test [2], in test [4], in [10], in [9] and in [8] was “inactive” throughout. In addition, the result in test [3], in test [5] and in [7] was inactive.
For the compound `O=C(O)c1ccc(C(=O)O)cc1`, the Potency result in test [1], in test [2], in test [4], in [10], in test [9] and in [6] was “inactive” throughout. Moreover, the Potency entry in [8] was “inactive”. In addition, the call in [3], in test [5] and in test [7] was inactive.
Consider `O=C(O)c1ccccc1C(c1ccc(O)cc1)c1ccc(O)cc1`, for which the Potency result in test [1], in [2], in [4], in test [10], in test [6] and in test [8] was “inactive” each time. Moreover, the call in test [3] and in [7] was inactive.
As to `CCCCCCCCCCCCS`, the Potency entry in test [1], in test [2], in test [4], in test [9] and in test [8] was “inactive” each time. In addition, the call in test [3], in test [5] and in test [7] was inactive.
As to `CCCCCC/C(C=O)=C\c1ccccc1`, the Potency result in [1], in test [2], in test [4], in test [6] and in test [8] was “inactive” in each case. Besides, the call in test [3], in test [5] and in [7] was inactive.
`CCCCN(CCCC)CCCC`: the Potency entry in [1], in test [2], in test [4], in test [10], in [9] and in test [8] was “inactive” each time. The compound was called inactive in test [3], in [5] and in test [7].
With `O=C1CCC(N2C(=O)c3ccccc3C2=O)C(=O)N1` (stereo unspecified), the Potency entry in test [1], in [2], in [4], in test [10], in test [9] and in test [6] was “inactive” throughout. Besides, the Potency result in test [8] was “inactive”. In addition, the compound was called inactive in test [3], in test [5] and in test [7].
For the compound `CCC(O)OCCCOC` (stereo unspecified), the Potency result in [1], in test [2], in [4], in test [9] and in test [8] was “inactive” each time. Besides, the result in [3] and in test [7] was inactive. Also, the Potency was 22.4 µM (active) and inactive in [10]; 5.59 µM (active) and inactive in [6].
As to `COc1ccc(NC(C)=O)cc1N`, the Potency result in test [1], in test [2], in test [4], in test [9], in [6] and in [8] was “inactive” throughout. For the same compound, the compound was called inactive in test [3], in [5] and in test [7].
Take `Cc1occc(=O)c1O`: the Potency entry in [1], in test [2], in [4], in [10], in test [9] and in test [6] was “inactive” each time. Further, the Potency result in test [8] is “inactive”. Besides, the compound was called inactive in test [3] and in test [7].
Consider `O=c1[nH]c(=O)n([C@H]2CCCO2)cc1F`, for which the Potency result in test [1], in [2], in [4], in test [6] and in [8] was “inactive” throughout. Further, the compound was classed as inactive in test [3], in test [5] and in test [7].
With `CCC(O)OC(O)CC` (stereo unspecified), the Potency entry in test [1], in [2], in test [4], in test [10], in test [6] and in test [8] was “inactive” each time. Besides, the call in test [3], in test [5] and in [7] was inactive.
With `CSCCC=O`, the Potency entry in [1], in test [2], in test [4], in [9], in test [6] and in test [8] was “inactive” each time. Further, the outcome in test [3] and in test [7] was inactive.
Regarding `OCCOCCN1CCN(C2=Nc3ccccc3Sc3ccccc32)CC1`, the Potency entry in [1], in test [2], in test [4], in test [10], in [9] and in test [8] was “inactive” each time. Also, the call in test [3] and in test [7] was inactive.
